Only some compounds are listed: those with a hit (about 1.7% of all), similar ones and a draw of the others.
GLP-1R agonist: agonists of human GLP-1 receptor; P43220; HEK293 GLP-1R CRE-luciferase, luminescence, 4-6 h; cells express a hypersensitive GLP-1R form; Potency, µM (series often up to 45.6 µM), for the others: at the top dose activation, most hits filed as activators; 0.007% of 380,000 active; AID 624172; further: potency means the concentration at half of the fitted maximal effect; % of control where 0% means no effect
Target sequence (P43220 whole entry, looked up): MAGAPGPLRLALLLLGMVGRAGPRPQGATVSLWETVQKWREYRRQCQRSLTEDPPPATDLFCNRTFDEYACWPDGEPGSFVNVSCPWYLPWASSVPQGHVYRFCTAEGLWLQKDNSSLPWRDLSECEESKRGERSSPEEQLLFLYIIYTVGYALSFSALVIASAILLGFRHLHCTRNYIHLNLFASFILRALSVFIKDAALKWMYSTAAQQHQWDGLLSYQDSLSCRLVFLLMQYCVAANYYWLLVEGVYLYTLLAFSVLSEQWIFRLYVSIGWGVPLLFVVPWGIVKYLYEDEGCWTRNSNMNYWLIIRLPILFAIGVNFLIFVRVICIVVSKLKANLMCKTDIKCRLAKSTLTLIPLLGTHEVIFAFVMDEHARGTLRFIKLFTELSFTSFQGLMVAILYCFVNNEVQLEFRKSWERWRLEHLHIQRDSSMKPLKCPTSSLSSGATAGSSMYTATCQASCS
IDH1 R132H inh: blocks human mutant IDH1 R132H enzyme; O75874; IDH1-R132H enzyme, NADPH consumption, diaphorase/resazurin fluorescence; Potency, µM (titrated, usually from 76.6 µM), without a hit: top-dose activity change, negative = inhibition, actives largely listed as inhibitors; 0.093% of 390,000 active; AID 602179; further: potency means the concentration at half of the fitted maximal effect; on the % scale 0 is the no-effect control and ±100 the full control effect; nearly all actives have a fitted effect of over 65% in size
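IDH1-R132H (0.5 ug/mL dispensed) in pH 7.5 Tris buffer was preincubated 30 min with compound, then given a substrate mix of 0.016 mM NADPH and 2 mM alpha-KG for 80 min at room temperature; remaining NADPH was read by diaphorase/resazurin fluorescence.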
HEK293 tox: cytotoxic in the GLP-1 receptor inverse agonist counter-screen. AID 624418. Potency, µM (titrated, usually from 38.3 µM), for inactives: at the highest dose activity change, negative = inhibition, hits mostly inhibitors. 0.13% of 410,000 active. HEK293 cAMP-luciferase reporter cells, luminescence, 24 h;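 further: loss of luciferase light is scored as toxicity; potency means the concentration at half of the fitted maximal effect; on the % scale 0 is the no-effect control and ±100 the full control effect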
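To flag toxic compounds, the library was rerun on cells for 24 hr at 37 deg C and 5% CO2. Viability-linked luminescence was captured 12 min after adding luciferase detection reagent.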
LDHA block: inhibitors of human lactate dehydrogenase A. purified LDHA, NADH/diaphorase-resazurin fluorescence; active compounds read low. activity change, % (values are at about 110 or 230 µM). 0.15% of 480,000 active. AID 1347041; in the data active means activity change below about -30%; inconclusive means mostly about -25% to -30%;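 further: plate controls were DMSO wells for no effect and wells without enzyme for full effect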
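Human LDH5 at 2 nM final in Tris HCl pH 7.4 with 0.06 mM NADH and 0.2 mM pyruvate, reacted 5 minutes at room temperature. Remaining NADH coupled via diaphorase/resazurin; resorufin fluorescence read at 0 and 20 minutes, normalized to enzyme-free and DMSO wells.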
GLP-1R inv ag: acts as inverse agonist at human GLP-1 receptor | P43220 | HEK293 GLP-1R CRE-luciferase, luminescence, 24 h; GLP-1R form is constitutively active | Potency, µM (titrated, usually from 38.3 µM), without a hit: top-dose activity change, negative = inhibition, hits mostly inhibitors | 1.6% of 410,000 active; further: potency means the concentration at half of the fitted maximal effect; on the % scale 0 is the no-effect control and ±100 the full control effect; nearly all actives have a fitted effect of over 55% in size
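Assay principle: reduced luminescence from a cAMP-responsive reporter in HEK293 cells co-expressing a constitutively active GLP-1R. Conditions: 24 hr compound incubation, 37 deg C, 5% CO2.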
PTHR1 agonist: PTHR1 (human) receptor agonism; HEK293 GP2 PTHR1 cells, GloSensor cAMP luminescence, 1 h; Potency, µM (highest dose often 115 µM), inactives show at the highest dose activation, actives largely listed as activators; 0.075% of 410,000 active; further: potency means the concentration at half of the fitted maximal effect; nearly all actives have a fitted effect of over 55% in size
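HEK-293-derived GP2 cells expressing PTHR1 and a GloSensor cAMP reporter, 3,000/well, plated overnight, given luciferin plus IBMX (each 0.5 mM as added) for 1 h at 37 °C, then compound for 1 h at 37 °C. Luminescence was read after 15 min at room temperature.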
Starred values were filed as active, the others as inactive; i = inactive; ? = inconclusive; / = no result shown; [ ] = remark or other dose. Unless noted, the call rests on the fitted dose curve; in most records, active means well fitted curve in the direction sought with a large enough effect; inconclusive means small, poorly fitted or top-dose-only effect, or another doubt; inactive means no such curve, though single readings can be large; an effect the other way counts as inactive or inconclusive.

SMILES	GLP-1R agonist	IDH1 R132H inh	HEK293 tox	LDHA block	GLP-1R inv ag	PTHR1 agonist
C=CCN(Cc1ccccc1F)C(=O)Cc1nn(C)c(=O)c2ccccc12	/	/	/	5	/	/
O=C1N=C(N2CCOCC2)S/C1=C/c1ccc(-c2ccc(F)cc2)o1	5%	7%	18%	9	19%	-2%
Cc1cc(CSc2nnc(-c3ccc(Cl)cc3)n2Cc2ccco2)on1	/	/	/	1	/	/
Cc1ccc(S(=O)(=O)c2ccc(Oc3cccc(C)c3)cc2)cc1	-4%	1%	-3%	1	10µM*	i
Cc1cccc(N2CCN(C(=O)C3CCCCC3)CC2)c1C	-1%	5%	6%	5	10µM*	-20%[57.5 µM]
CCn1c(C)[n+](CCOCC[n+]2c(C)n(CC)c3cc(Cl)c(Cl)cc32)c2cc(Cl)c(Cl)cc21	-3%	0%	1%	-43*	-1%	i
CC(Nc1nc(-c2ccc(F)cc2)cs1)c1nc2cc(C(F)(F)F)ccc2n1CCOCCO (stereo unspecified)	-5%	-1%	8%	1	-3%	-64%
O=C(CCS(=O)(=O)c1ccc2c(c1)CCN2C(=O)C1CC1)NC1CCCCCCC1	/	/	/	2	/	/
CCOc1ccc(NC(=O)C2C3CCC4C(CCC32)C4(Cl)Cl)cc1 (stereo unspecified)	-4%	5%	-23%	-4	7.1µM*	i
O=C1CSc2ccc(C(=O)OCc3cc(-c4ccccc4)on3)cc2N1	/	/	/	6	/	/
Cc1ccc2nc(-c3ccc(NS(C)(=O)=O)cc3)cc(-c3ccccc3)c2c1	-7%	-4%	12%	1	0%	i
Cc1ccc(C)c(OCc2cc(C(=O)N3CC[C@@H]4CCCC[C@H]4C3)no2)c1	2%	1%	7%	-4	11µM*	i
COc1ccccc1/C=C/C(=O)c1cc(Br)ccc1OC(=O)c1ccco1	-13%	2%	?	-7	5µM*	-20%[57.5 µM]
Cc1cc(NC(=O)CCN2CCC(C)CC2)ccc1Br	12%	0%	19%	-11	10µM*	i
O=C(Cc1n[nH]c(=O)c2ccccc12)NCC1(N2CCOCC2)CCCCC1	/	/	/	21	/	/
O=C(NC1CCCCC1)C(c1cccnc1)N(C(=O)CCl)c1ccccc1Cl (stereo unspecified)	3%	0%	-13%	-5	1.6µM*	i
CC(C)(C)N/N=C/c1cc(Cl)cc([N+](=O)[O-])c1O	-21%	3%	?	7	-1%	-34%
CC(C)(C)C(c1nc2ccccc2[nH]1)n1c(-c2ccco2)nc2ccccc21 (stereo unspecified)	/	/	-2%	-6	26%	1%
COc1ccc(OCC(=O)Nc2nonc2C)cc1	/	/	/	11	/	/
Cc1cc(N/N=C/c2ccc(Cl)cc2)nc(NCc2ccccc2)n1	19%	0%	-16%	-4	4.5µM*	i
CCCCn1c(SCC(=O)NC(C)(C)C)nc2ccccc2c1=O	/	/	/	0	/	/
O=C1NN(c2cccc(Br)c2)C(=O)/C1=C\c1ccc(O)cc1	-2%	-3%	?	8	10µM*	-29%
CCOC(=O)c1ccccc1NC1c2ccccc2C(=O)N1c1cc(C)ccn1 (stereo unspecified)	3%	8%	15%	-1	13µM*	i
CCCCCC(O)(c1ccccc1)C(CN1CCOCC1)c1ccccc1 (stereo unspecified)	0%	13%	-27%	-3	10µM*	-9%
CCn1c(C(=O)NCc2ccc(OC(C)C)cc2)cc2oc3ccccc3c21	/	/	1%	-2	?	i
CS(=O)(=O)c1ccc(C(=O)OCC(=O)NC23CC4CC(CC(C4)C2)C3)cc1[N+](=O)[O-]	-14%	32µM*	?	-10	33%	i
COc1ccc(CNC(=O)C(c2ccc(C)o2)N(C(=O)c2csnn2)c2ccc(C(C)C)cc2)cc1 (stereo unspecified)	-3%	5%	-7%	0	10µM*	8%[57.5 µM]
O=C(c1ccccc1)c1ccc(OCCCN2CCCCC2)cc1	6%	3%	-6%	-19	?	-3%[57.5 µM]

Screening data deposited in PubChem by National Center for Advancing Translational Sciences (NCATS).
